Our source for the outcome values is PubChem BioAssay AID2654 (Johns Hopkins Ion Channel Center, 2010).

Measured potencies and affinities stand elsewhere. Calls of active or inactive are those of the source.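 Rule for the calls: active = increase of the KCNQ2 potassium channel current at -35 mV by at least one tested dose; inactive = no tested dose increases that current.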

In the test the target is Potassium voltage-gated channel subfamily KQT member 2 (Rattus norvegicus) (UniProt O88943). The test can be described thus: potentiation of rat KCNQ2 current – cell-based, retigabine-insensitive compounds, dose response (AID 2654). Particulars: KCNQ2-CHO cells, automated patch clamp current potentiation; at 30 µM (top of the series).
Sequence of Potassium voltage-gated channel subfamily KQT member 2 (Rattus norvegicus) (O88943 whole entry, looked up): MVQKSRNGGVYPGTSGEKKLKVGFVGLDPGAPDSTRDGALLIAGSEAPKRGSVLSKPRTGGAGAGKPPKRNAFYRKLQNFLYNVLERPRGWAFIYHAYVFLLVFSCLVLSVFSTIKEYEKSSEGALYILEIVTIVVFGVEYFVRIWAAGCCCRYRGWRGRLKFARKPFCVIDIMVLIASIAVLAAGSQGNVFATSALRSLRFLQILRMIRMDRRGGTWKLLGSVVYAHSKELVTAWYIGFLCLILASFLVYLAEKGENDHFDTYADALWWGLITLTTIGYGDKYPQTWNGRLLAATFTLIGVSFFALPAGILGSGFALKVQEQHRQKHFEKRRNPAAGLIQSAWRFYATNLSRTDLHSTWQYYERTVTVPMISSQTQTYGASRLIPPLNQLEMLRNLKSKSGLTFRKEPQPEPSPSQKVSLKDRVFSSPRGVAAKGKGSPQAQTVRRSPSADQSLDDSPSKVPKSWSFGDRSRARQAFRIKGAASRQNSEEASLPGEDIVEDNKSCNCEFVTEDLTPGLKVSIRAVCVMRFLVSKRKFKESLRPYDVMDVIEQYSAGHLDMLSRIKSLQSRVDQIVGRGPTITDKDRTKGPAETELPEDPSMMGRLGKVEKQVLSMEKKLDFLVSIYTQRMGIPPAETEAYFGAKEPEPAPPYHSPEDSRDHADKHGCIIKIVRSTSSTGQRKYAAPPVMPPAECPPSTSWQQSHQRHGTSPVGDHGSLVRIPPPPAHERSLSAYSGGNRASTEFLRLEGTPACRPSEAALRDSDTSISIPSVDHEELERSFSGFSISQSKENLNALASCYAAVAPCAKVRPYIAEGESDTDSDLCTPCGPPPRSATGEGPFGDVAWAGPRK

Regarding `O=C(Nc1cccnc1)Nc1ccc(F)cc1F`, the result was inactive.
With `Cc1ccnc(NC(=O)Nc2cccc(F)c2)c1` the entry was “inactive”; with `COc1ccc(NC(=O)Nc2cccnc2)c(OC)c1`, “inactive”.
